Rows were chosen to be rich in hits. Some 21% of all compounds tested hit in one or more screens of this group.
SARS PLpro yeast: inhibitors of SARS-CoV papain-like protease in yeast; S. cerevisiae expressing SARS-CoV PLpro, growth rescue; Potency, µM (doses to about 32.9 µM), inactives show top-dose activity, positive = growth rescue, actives largely listed as activators; hit rate 0.19% among 330,000; AID 485353; calls by dose curve; further: potency means the concentration at half of the fitted maximal effect; 0% is about no effect; nearly all actives have a fitted effect of over 55% in size
Pf growth 48h: P. falciparum growth inhibition at 48 hours (one generation); P. falciparum luciferase growth in erythrocytes, 48 h; Potency, µM (highest dose often 28.7 µM), for inactives: at the top dose activity change, negative = inhibition, hits mostly inhibitors; hit rate 5.9% among 310,000; further: potency means the concentration at half of the fitted maximal effect; on the % scale 0 is the no-effect control and ±100 the full control effect
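A one-generation exposure of luciferase-tagged malaria parasites in RPMI 1640/Albumax erythrocyte culture, 37 C and 5% CO2. Inhibition is inferred from decreased luminescence after adding detection reagent.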
Cycloheximide cs: affects cycloheximide protein synthesis inhibition readout, counter-screen; hit rate 12% among 300,000; AID 2314; cell reporter, cycloheximide protein synthesis inhibition counterscreen; max response, %; in the data active means max response mostly above about 13%, no sharp cut-off; inactive means mostly below about 14%; further: read at 38.3 µM for the half of the compounds with a filed dose; 0% is about no effect
Shiga inhibitor: inhibitors of Shiga toxin in Vero cells | Vero cells, Shiga toxin protein synthesis inhibition reporter | inhibition, % at 38.7 µM | hit rate 9.2% among 290,000; in the data active means inhibition mostly above about 28%, no sharp cut-off; inactive means mostly below about 43%; further: 0% is about no effect
Pf growth 96h: P. falciparum growth inhibition at 96 hours; P. falciparum luciferase reporter growth, 96 h; Potency, µM (doses to about 28.7 µM), without a hit: at the top dose activity change, negative = inhibition, most hits filed as inhibitors; hit rate 6.9% among 320,000; AID 504834; further: potency means the concentration at half of the fitted maximal effect; on the % scale 0 is the no-effect control and ±100 the full control effect
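Cell-based qHTS: luciferase-tagged P. falciparum in erythrocytes (2% hematocrit, 0.05% parasitemia final) incubated with compounds for 96 hours, 37 C, 5% CO2; luciferase detection reagent then added and luminescence measured.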
NS1 function inh: inhibitors of influenza NS1 protein function. Potency, µM (series often up to 46.1 µM), without a hit: at the highest dose activity, positive = more growth. hit rate 0.4% among 270,000. AID 2326; calls by dose curve; further: potency means the concentration at half of the fitted maximal effect; actives are rising curves; nearly all actives have a fitted effect of over 50% in size
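Read-out: OD600 growth recovery of NS1-expressing budding yeast. Cells grown overnight at 30C in -URA glucose medium, washed, resuspended and diluted 1:100 in 2% galactose assay medium, pH 6.0. Same strain lacking NS1 served as positive control.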
* marks the source's active call; other numbers are inactive results; ? = inconclusive; nt = not tested or not shown; + = active, no number; [ ] = another dose, or the depositor's remark. Unless noted, the call rests on the fitted dose curve; in most records, active means well fitted inhibition curve with a large enough effect; inconclusive means small, poorly fitted or top-dose-only effect, or another doubt; inactive means no such curve, though single readings can be large or run the other way.

SMILES	SARS PLpro yeast	Pf growth 48h	Cycloheximide cs	Shiga inhibitor	Pf growth 96h	NS1 function inh
CC1(C)C(=S)N(Cc2ccccc2)c2ccccc21	-4%	4%	2	-4	1%	-4%
COc1ccc(NC(=O)c2cccc(Oc3ccccc3)c2)cn1	-5%	-8%	33*	81*	-12%	-74%
CCCCOP(=O)(OCCCC)C1(NS(=O)(=O)c2ccccc2)C=CC(=O)c2ccccc21 (stereo not drawn)	-3%	10µM*	-3	-21	?	-11%
CCOC(=O)N1CCN(C(=O)c2ccccc2NC(=O)c2ccc(F)cc2)CC1	16%	9%	-1	5	-9%	-8%
COc1ccccc1/C=C1\SC(=S)N(CCC(=O)NCCc2ccc(O)cc2)C1=O	-3%	?	21*	10	?	17%
COc1ccc(-c2noc(C3CCCN(C(=O)c4ccccc4OC)C3)n2)cc1 (stereo not drawn)	0%	-13%	15	14	?	4%
CCOc1ccccc1NC(=O)N1CCCC(c2nc(-c3ccc(C)o3)no2)C1 (stereo not drawn)	0%	21%	-2	-9	18%	-2%
COc1c(Cl)cc(Cl)cc1CNc1ccc(S(N)(=O)=O)cc1	1%	35%	-2	-10	14%	0%
CCCCNc1nc2cccnc2s1	-2%	56%	22*	62*	41%	-1%
O=c1sc(Nc2ccccc2)nc2ccccc12	6%	8%	-2	-15	-22%	2%
O=C(CCN1C(=O)/C(=C/c2ccccc2)SC1=S)NCCc1ccc(O)cc1	-3%	-2%	-8	-6	12µM*	1%
COc1ccc(/C=N/NC(=O)Cc2n[nH]c(=O)[nH]c2=O)cc1	2%	8%	-3	25	36%	2%
COc1ccc(-c2noc(C3CCCN(C(=O)c4ccccc4)C3)n2)cc1 (stereo not drawn)	-2%	122%	32*	43*	-3%	-13%
O=C(c1ccco1)N1CCCC(c2nc(-c3ccc(S(=O)(=O)NCc4ccccc4)cc3)no2)C1 (stereo not drawn)	15%	?	10	+	44%	3%
CCCCOCCCNS(=O)(=O)c1ccccc1	0%	-15%	9	31	24%	8%
NC(=O)c1ccc(NC(=O)COC(=O)/C=C/c2ccc3c(c2)OCO3)cc1	0%	56%	26*	66*	-9%	1%
CC(/C=C/c1ccccc1)=N/NC(=O)Cn1nnc(N)n1	-1%	6%	-3	30	2%	-6%
Cc1ccc(-c2nc(C3CCCN(S(=O)(=O)c4ccc(C)cc4)C3)no2)cc1 (stereo not drawn)	-9%	nt	-4	-12	?	-18%
O=C(CCC(=O)Nc1ccccc1)N/N=C/C=C/c1ccccc1	2%	34%	10.0*	9	32%	11%
Nc1nnn(CC(=O)N/N=C/C=C/c2ccccc2)n1	2%	5%	21*	58*	21%	5%
Cc1ccc(-c2nc(C3CCN(S(C)(=O)=O)CC3)no2)cc1	-7%	134%	28*	38	13%	-16%
COc1ccc(NC(=O)c2ccc(S(=O)(=O)N(C)c3ccccc3)cc2)cn1	-1%	?	15	16	?	-30%
COc1ccccc1NC(=O)/C=C/c1ccc2c(c1)OCO2	-3%	284%	31*	85*	-5%	nt
COc1ccccc1NC(=O)COC(=O)/C=C/c1ccc2c(c1)OCO2	0%	44%	52*	84*	2%	nt
CCCC1(c2ccccc2)NC(=O)NC1=O (stereo not drawn)	-1%	5%	-4	-9	23%	-10%
SMILES	SARS PLpro yeast	Pf growth 48h	Cycloheximide cs	Shiga inhibitor	Pf growth 96h	NS1 function inh
COc1ccc(-c2noc(C3CCCN(C(=O)CCc4ccccc4)C3)n2)cc1 (stereo not drawn)	-15%	0%	14*	23	206%	-58%
Cc1ccc(NC(=O)CCC(=O)N/N=C/c2cccnc2)cc1	-1%	12%	-4	19	3.7µM*	-1%
O=C(NCc1ccccc1CN1CCCC1)c1cc2ccccc2o1	-1%	?	nt	nt	?	nt
CCCCCC(=O)N1CCCC(c2nc(-c3ccc(OC)cc3)no2)C1 (stereo not drawn)	5%	15%	-1	7	16%	-8%
COc1ccccc1CNC(=O)COc1ccc(S(=O)(=O)N2CCOCC2)cc1C	2%	0%	4	-7	-1%	-8%
Clc1ccc(Nc2nc3cccnc3s2)cc1	-1%	45%	30*	90*	107%	-7%
C=CC[N+](C)(C)C/C(Cl)=C(\Cl)c1ccccc1	-5%	?	-1	-22	nt	5%
O=C(Cc1n[nH]c(=O)[nH]c1=O)N/N=C/c1ccccc1O	2%	1.5µM*	1	11	32%	-1%
COc1ccc(C(=O)N2CCCC(c3nc(-c4ccc(C)o4)no3)C2)cc1OC (stereo not drawn)	6%	-5%	7	26	3%	14%
O=C(CCC(=O)Nc1ccccc1)N/N=C/c1cccnc1	0%	7%	0	-10	5.2µM*	9%
Clc1ccc(-c2nc(C3CCCCC3)no2)cc1	2%	117%	32*	89*	-14%	nt
CCOC(=O)N1CCN(C(=O)c2ccccc2NC(C)=O)CC1	0%	-72%	24*	72	6%	3%
Cc1ccc(-c2noc(C3CCN(S(C)(=O)=O)CC3)n2)o1	5%	84%	20*	80*	-28%	-7%
O=C(CCC(=O)Nc1ccc(F)cc1)N/N=C/c1ccccc1O	-6%	?	24*	73*	-52%	nt
O=C(CC1CCCCC1)N1CCCC(c2nc(-c3ccc(S(=O)(=O)N4CCCC4)cc3)no2)C1 (stereo not drawn)	-11%	nt	-6	-6	?	21%
COC(=O)c1c(NC(=O)c2ccco2)sc(C(=O)N2CCCC2)c1C	0%	19%	-1	11	nt	-4%
CCCCNc1n[n+](C)c(-c2cccc(C)c2)s1	-1%	-2%	1	21	16%	-40%
O=C(CCN1C(=O)/C(=C/c2ccccc2F)SC1=S)NCCc1ccc(O)cc1	-5%	14%	-3	-5	16%	2%
Cc1ccc(-c2noc(C3CCCN(C(=O)c4ccccc4)C3)n2)o1 (stereo not drawn)	0%	166%	41*	59*	-1%[5.75 µM]	-7%
Cc1ccc(NC(=O)CN2C(=O)CC(C)S(=O)(=O)c3ccccc32)cc1 (stereo not drawn)	-6%	-1%	1	-7	-12%	-4%
Clc1ccc(-c2nnc(C3CCCCC3)o2)cc1	1%	60%	15	97	nt	-42%
COc1ccc(S(=O)(=O)N2CCOC2CNC(=O)C(=O)NCc2ccco2)cc1OC (stereo not drawn)	1%	7%	-3	-7	-4%	0%
CC(=O)Nc1ccc(NC(=O)COC(=O)/C=C/c2ccc3c(c2)OCO3)cc1	1%	-5%	nt	nt	-5%	nt

Source: PubChem BioAssay
